In the library only some 3.1% were active in any assay of this set; here they are far more common.
ATG4B inh – ATG4B protease inhibitors, primary screen, biochemical, fluorescence, uHTS. 340,000 compounds, 0.51% hits. Cysteine protease ATG4B (Homo sapiens), Q9Y4P1. inhibition, % at 8.33 µM. ATG4B cleavage of LC3-PLA2, NBD-HPC fluorescence, 1 h; in the data active means inhibition above about 40%
Target sequence (Q9Y4P1 whole entry, looked up): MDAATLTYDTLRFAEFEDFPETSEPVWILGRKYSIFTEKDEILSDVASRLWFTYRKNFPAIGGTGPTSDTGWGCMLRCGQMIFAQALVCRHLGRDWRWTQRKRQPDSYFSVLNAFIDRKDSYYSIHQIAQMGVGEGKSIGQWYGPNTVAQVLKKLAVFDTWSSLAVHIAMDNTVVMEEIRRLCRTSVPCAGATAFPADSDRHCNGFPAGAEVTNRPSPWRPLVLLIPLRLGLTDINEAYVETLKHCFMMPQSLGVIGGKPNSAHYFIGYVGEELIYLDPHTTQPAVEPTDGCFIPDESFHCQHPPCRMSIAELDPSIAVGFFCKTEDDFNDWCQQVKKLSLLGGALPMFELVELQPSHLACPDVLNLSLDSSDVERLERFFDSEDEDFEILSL
Calb FLC – C. albicans growth inhibition with fluconazole, primary screen, CaCi-2 strain, Alamar Blue fluorescence. C. albicans CaCi-2 (fluconazole-resistant clinical isolate) + fluconazole, 48 h. growth inhibition, % (no concentration beside the values). 300,000 compounds, 0.57% hits;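 active means growth inhibition above about 58% in most replicates, limit read from the data, passing the limit was not always enough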;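 further: all wells also contain fluconazole at 8 µg/ml as a sub-toxic cotreatment; 0% = median of DMSO wells and 100% = median of geldanamycin control wells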
FAS-TE inh – FAS thioesterase domain inhibitors, primary screen, biochemical, fluorescence intensity, uHTS. Fatty acid synthase (Homo sapiens), P49327. recombinant FAS-TE, OMFH fluorogenic substrate, fluorescence endpoint. inhibition, % at 15 µM. 360,000 compounds, 0.67% hits;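 active means compounds whose normalised, plate-corrected inhibition of enzyme fluorescence in the single-dose primary screen is 50% or more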;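 further: 0% = DMSO with enzyme and 100% = substrate without enzyme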
NadD inh – inhibitors of S. aureus NadD, primary screen, biochemical, colorimetric, uHTS | purified NadD enzyme, colorimetric absorbance read-out | inhibition, % at 20 µM | 360,000 compounds, 0.78% hits | AID 602399, 2012; in the data active means inhibition above about 26%
Mot1-301 SUMO – yeast Mot1-301 growth rescue at high temperature, primary screen, SUMOylation pathway inhibitor project, S. cerevisiae, ATP luminescence, 38.5C; S. cerevisiae Mot1-301 growth rescue; percent above DMSO median, 100 means doubled; growth rescue, % at 18.8 µM; 320,000 compounds, 1% hits; AID 2716, 2010;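 active means every valid replicate shows activation above 250% relative to neutral control wells; inactive means the rest, any valid replicate at or below 250%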;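 further: OY570 slx delta 5 strain wells were the positive control but not used for scaling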
NadD inh conf – inhibitors of S. aureus NadD, confirmation, biochemical, colorimetric, single concentration; shares compounds with NadD inh; 2,000 compounds, 13% hits; purified S. aureus NadD, colorimetric enzyme assay; inhibition, % at 20 µM; in the data active means inhibition mostly above about 42%, no sharp cut-off; inactive means mostly below about 42%
* = called active by the depositor.

`CCN(CC(=O)NCc1ccc(Cl)cc1)C(=O)/C=C/c1ccccc1` gave ATG4B inh 2.9, Calb FLC 12.8, FAS-TE inh 17.8, NadD inh -8.1 and Mot1-301 SUMO 3.4.
For O=c1cc(/N=C/c2coc3c(ccc4ccccc43)c2=O)[nH]c(=S)[nH]1 the results were ATG4B inh 4.8, Calb FLC inconclusive, FAS-TE inh 31.4, NadD inh 64.7*, Mot1-301 SUMO 12.1 and NadD inh conf 1.8.
`O=C(/C=C/c1ccc2c(c1)OCO2)c1ccc(F)cc1` gave ATG4B inh -1.6, Calb FLC -28.4, FAS-TE inh 4.1, NadD inh -11.9 and Mot1-301 SUMO 45.4.
For CN(C)C(CNc1ncnc2ccccc12)c1c(F)cccc1Cl (stereo not given) the results were ATG4B inh -7.4, Calb FLC -1.1, FAS-TE inh -3.5, NadD inh -2.8 and Mot1-301 SUMO -11.5.
For CCc1ccc2[nH]c(=O)c(CN(CCN(C)C)C(=S)NCc3ccco3)cc2c1 the results were ATG4B inh -8.2, Calb FLC 2.4, FAS-TE inh -1.8, NadD inh 36.6*, Mot1-301 SUMO 0.4 and NadD inh conf -33.7.
`O=C1CNC(=S)N1C(CO)c1ccccc1` (stereo not given) gave ATG4B inh 4.8, Calb FLC -17.2, FAS-TE inh -3.1, NadD inh -6.8 and Mot1-301 SUMO -3.9.
For Cc1cccc(N=Nc2c(C)c(C#N)c(O)[nH]c2=O)c1 the results were ATG4B inh -4.6, Calb FLC 19.2, FAS-TE inh -51.1, NadD inh 7.9 and Mot1-301 SUMO -10.2.
For NC(=O)c1c(NC(=O)COC(=O)c2ccc(S(=O)(=O)Nc3ccccc3)cc2)sc2c1CCCC2 the results were ATG4B inh -8.7, Calb FLC 32.9, FAS-TE inh 1.7, NadD inh 34.6*, Mot1-301 SUMO 33.5 and NadD inh conf 26.4.
`CCOc1cc(/C=N/Nc2nc(Nc3ccccc3)nc(N3CCCCC3)n2)ccc1OCC(=O)O` gave ATG4B inh 16.3, Calb FLC 5.5, FAS-TE inh 2.5, NadD inh 33.2*, Mot1-301 SUMO -16.5 and NadD inh conf 20.3.
COc1cc(OC)cc(-c2c(-c3cccs3)c3cc(-c4ccn[nH]4)ccc3n2C)c1 was read as ATG4B inh 5.9, FAS-TE inh 17.9, NadD inh 37.7*, Mot1-301 SUMO -0.7 and NadD inh conf 19.5.
`COc1ccc2c(c1)nc(-c1cccc(Br)c1)c(=O)n2C(c1ccccn1)c1nc2ccccc2[nH]1` (stereo not given) gave FAS-TE inh 8.6, NadD inh 46.4* and NadD inh conf 31.5.
Cc1nc(N2CCN(C)CC2)c2c3c(sc2n1)CCCC3 was read as ATG4B inh 1.1, Calb FLC -2.2, FAS-TE inh -5.1, NadD inh -2.6 and Mot1-301 SUMO 9.2.
Screening Cc1c(NC(=O)c2cccc(-c3cc4ccccc4oc3=O)c2)cccc1-c1nc2ncccc2o1 returned ATG4B inh 25.9, Calb FLC -2.7, FAS-TE inh 21.9, NadD inh 47.5*, Mot1-301 SUMO 14.8 and NadD inh conf 4.5.
Screening O=S(OCCN1CCCC1)C(c1ccccc1)c1ccccc1 (stereo not given) returned ATG4B inh 0.9, FAS-TE inh -7.3 and NadD inh -4.8.
ON=C(CCc1ccccc1)c1ccccc1 was read as ATG4B inh -5.5, FAS-TE inh -0.4 and NadD inh 1.9.
For CCOC(=O)c1c(NC(=O)CSc2nc3cc(Cl)ccc3c(=O)n2Cc2ccco2)sc(C(=O)N(C)C)c1C the results were ATG4B inh -3.0, Calb FLC 5.1, FAS-TE inh 40.7, NadD inh 38.9* and NadD inh conf 8.1.
Screening CCOC(=O)c1sc(NC(=O)c2cccc(S(=O)(=O)N3CCc4ccccc43)c2)c(C#N)c1C returned ATG4B inh 3.2, Calb FLC -2.0, FAS-TE inh 3.4, NadD inh 35.9*, Mot1-301 SUMO 216.8 and NadD inh conf 4.0.
O=C(Nc1ccc(S(=O)(=O)N2CCOCC2)cc1)c1c(F)cccc1F was read as ATG4B inh -3.5, Calb FLC -13.7, FAS-TE inh -4.5, NadD inh 0.0 and Mot1-301 SUMO -4.7.
For COC(=O)c1ccc(C(=O)N(CCN(C)C)c2nc3c(Cl)cccc3s2)cc1 the results were ATG4B inh 1.9, Calb FLC 3.3, FAS-TE inh 10.9, NadD inh -3.9 and Mot1-301 SUMO -20.5.
Screening O=C(O)COc1ccc(/C=N/NC(=O)c2ccc(-c3csc(Nc4ccc(Cl)cc4)n3)cc2)cc1 returned ATG4B inh -2.4, Calb FLC 5.2, FAS-TE inh 3.4, NadD inh 71.4* and NadD inh conf 9.3.
`O=C(COC(=O)/C=C/c1ccc(Br)o1)Nc1ccc2[nH]c(=O)[nH]c2c1` gave Calb FLC 0.8, FAS-TE inh -3.8, NadD inh 29.1*, Mot1-301 SUMO -4.2 and NadD inh conf 1.8.
Screening Cc1cc(C)c2c(n1)sc1c(=O)[nH]c(SCc3ccccc3)nc12 returned ATG4B inh 6.0, Calb FLC 22.9, FAS-TE inh -4.2, NadD inh 29.1*, Mot1-301 SUMO 5.1 and NadD inh conf 12.8.
`Cc1ccc(C2/C=C\CC(NC(=O)OCC3c4ccccc4-c4ccccc43)CC(=O)N2Cc2ccccc2)cc1` (stereo not given) gave ATG4B inh 18.9, FAS-TE inh 15.5 and NadD inh 12.9.
`NCCCC[C@@H]1NC(=O)c2cc([N+](=O)[O-])cc(I)c2SC[C@@H](C(N)=O)NC(=O)[C@H](Cc2ccc(O)cc2)NC1=O` gave ATG4B inh -1.8, Calb FLC 12.6, FAS-TE inh -16.6, NadD inh 42.3*, Mot1-301 SUMO 0.2 and NadD inh conf 6.4.
